{
  "source": "PubChem BioAssay (NCI)",
  "note": "The panel holds about 83,000 compounds, 20% with a hit somewhere; the sample as a whole holds those more often.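 Single-dose data. Exposure time 48 hours. Values below 10 considered active.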 Activity calls are given as the source filed them.",
  "data": [
    {"system": "RPMI-8226 leukemia", "experiment": "NCI-60 one-dose screen, 48 h (100 = growth as untreated, 0 = no growth, -100 = all killed)", "details": "10 µM unless noted", "values": [
      {"smiles": "Nc1nc(N)nc(N2CCCCC2)n1", "growth": "101% (inactive)"},
      {"smiles": "O=C1NCC2CCCC1C2", "note": "(configuration not stated)", "growth": "118% (inactive)"},
      {"smiles": "Cc1cc(CO)c(O)c(CO)c1", "growth": "91% (inactive)"},
      {"smiles": "C#CC(O)c1ccccc1", "note": "(configuration not stated)", "growth": "104% (inactive)"},
      {"smiles": "COc1ccc(Br)c(C=O)c1", "growth": "22.2% (inactive)"},
      {"smiles": "COC(c1ccc2c(c1)OCO2)C(C)Br", "note": "(configuration not stated)", "growth": "93.5% (inactive)"},
      {"smiles": "O=C(O)c1ccccc1Cc1ccc2c(c1)CCCC2", "growth": "108% (inactive)"},
      {"smiles": "O=[N+]([O-])c1ccc(-c2nc(N(CCO)CCO)c3ccccc3n2)o1", "growth": "4.26% (active)"},
      {"smiles": "O=Cc1ccc(Cl)c(Cl)c1", "growth": "105% (inactive)"},
      {"smiles": "CCC(C)C1CCC(O)CC1", "note": "(configuration not stated)", "growth": "107% (inactive)"},
      {"smiles": "CC(C)c1ncc([N+](=O)[O-])n1C", "growth": "102% (inactive)"},
      {"smiles": "COc1ccc(/C=C\\C(=O)/C=C/c2ccc(OC)cc2)cc1", "growth": "-20% (active)"},
      {"smiles": "Nc1cc2c(cc1Cl)C(=O)c1ccccc1C2=O", "growth": "51.1% (inactive)"},
      {"smiles": "Cc1ccc(Cc2ccc(C)cc2)cc1", "growth": "106% (inactive)"},
      {"smiles": "N#C/C(=C\\c1ccc2c(c1)OCO2)c1ccccc1", "growth": "74.8% (inactive)"},
      {"smiles": "CCOC(=O)c1c[nH][nH]c1=O", "growth": "93% (inactive)"},
      {"smiles": "O=c1[nH]c(=O)c2cc(Cl)cc(Cl)c2[nH]1", "growth": "104% (inactive)"},
      {"smiles": "CC(=O)c1cc(O)ccc1O", "growth": "119% (inactive)"},
      {"smiles": "Nc1ccn(C2CC(N)C(CO)O2)c(=O)n1", "note": "(configuration not stated)", "growth": "31.5% (inactive)"},
      {"smiles": "CNc1ccccc1C(N)=O", "growth": "110% (inactive)"},
      {"smiles": "Cn1c(=O)[nH]c2ccccc2c1=O", "growth": "112% (inactive)"},
      {"smiles": "CCOC(=O)C(C#N)=C1CCN(C)CC1", "growth": "102% (inactive)"},
      {"smiles": "NNC(=O)c1ccccc1N", "growth": "88.9% (inactive)"},
      {"smiles": "COC(CCCl)c1ccc(Cl)cc1", "note": "(configuration not stated)", "growth": "100% (inactive)"},
      {"smiles": "C=CCC(OC(C)=O)c1ccc(OC)c(OC)c1", "note": "(configuration not stated)", "growth": "97.1% (inactive)"},
      {"smiles": "COc1ccc(C2CCCCC2=O)cc1", "note": "(configuration not stated)", "growth": "107% (inactive)"},
      {"smiles": "O=[N+]([O-])c1c(Cl)ncnc1Cl", "growth": "96.2% (inactive)"},
      {"smiles": "CCN(CC)c1ccc2nc3ccc(N=Nc4ccc(N(C)C)cc4)cc3[n+](-c3ccccc3)c2c1", "growth": "-23.6% (active)"},
      {"smiles": "c1ccc2[nH]c(Cc3nc4ccccc4[nH]3)nc2c1", "growth": "71.9% (inactive)"},
      {"smiles": "CC1=CC(=Nc2ccc(N(C)C)cc2)C=C(C)C1=O", "growth": "39.7% (inactive)"},
      {"smiles": "N#CCCN1C(=O)CCC1C(=O)O", "note": "(configuration not stated)", "growth": "95.2% (inactive)"},
      {"smiles": "O=C(O)Cc1cccc2ccccc12", "growth": "104% (inactive)"},
      {"smiles": "Cc1nc(C)c(C(=O)O)cc1C(=O)O", "growth": "106% (inactive)"},
      {"smiles": "Clc1ccc(/C=C/c2ccccn2)cc1", "growth": "45.5% (inactive)"},
      {"smiles": "N#CC1(O)CCCCC1", "growth": "105% (inactive)"},
      {"smiles": "CCNc1ncnc2[nH]ncc12", "growth": "73.9% (inactive)"},
      {"smiles": "CC12CCC3c4ccc(O)cc4CCC3C1CCC2=O", "note": "(configuration not stated)", "growth": "98.8% (inactive)"}
    ]}
  ]
}
